In the supplement of paper PMC8728848:
This excerpt belongs to a sample that is enriched for the strongest signals.

What was measured:
Experiment in all cases: glycan array binding signal (z-score within array); higher = stronger binding
Conditions in all cases: glycan notation: IUPAC condensed, linker removed
[1] = target: Fuc(a1-2)Gal(b1-3)GalNAc(b1-4)[Neu5Ac(a2-3)]Gal(b1-4)Glc
Outline: (§1)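 The binding signal is a Z-score computed within each array and averaged over linkers. Arrays of the same protein sequence at different concentrations or buffers were also averaged together. Data originate from 3228 arrays in the Consortium for Functional Glycomics database, kept only where the protein sequence was available.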

[2] = target: Fuc(a1-2)Gal(b1-3)GlcNAc(b1-3)[Neu5Ac(a2-6)Gal(b1-4)GlcNAc(b1-6)]Gal(b1-4)Glc
Outline: as §1

[3] = target: Fuc(a1-2)Gal(b1-4)GlcNAc(b1-3)Gal(b1-4)GlcNAc(b1-2)Man(a1-3)[Fuc(a1-2)Gal(b1-4)GlcNAc(b1-3)Gal(b1-4)GlcNAc(b1-2)Man(a1-6)]Man(b1-4)GlcNAc(b1-4)GlcNAc
Outline: as §1

[4] = target: Fuc(a1-2)Gal(b1-4)[Fuc(a1-3)]GlcNAc(b1-3)Gal(b1-4)[Fuc(a1-3)]GlcNAc
Outline: as §1

[5] = target: Fuc(a1-2)Gal3S(b1-4)GlcNAc
Outline: as §1

[6] = target: Fuc(a1-2)[Gal(a1-3)]Gal(b1-4)GlcNAc(b1-3)[Fuc(a1-2)[Gal(a1-3)]Gal(b1-4)GlcNAc(b1-6)]GalNAc
Outline: as §1

[7] = target: Fuc(a1-2)[GalNAc(a1-3)]Gal(b1-3)GalNAc(a1-3)[Fuc(a1-2)]Gal(b1-4)GlcNAc
Outline: as §1

[8] = target: Fuc(a1-2)[GalNAc(a1-3)]Gal(b1-3)GlcNAc(b1-6)GalNAc
Outline: as §1

[9] = target: Fuc(a1-3)[Gal(b1-4)]GlcNAc(b1-6)GalNAc
Outline: as §1

[10] = target: Fuc(a1-3)[Gal3S(b1-4)]GlcNAc6S
Outline: as §1

Fuc(a1-4)GlcNAc = target: Fuc(a1-4)GlcNAc
Outline: as §1

[11] = target: Gal(a1-3)[Gal(a1-4)]Gal(b1-4)GlcNAc
Outline: as §1

Gal(a1-4)Gal(b1-4)GlcNAc = target: Gal(a1-4)Gal(b1-4)GlcNAc
Outline: as §1

Gal(b1-3)GlcNAc = target: Gal(b1-3)GlcNAc
Outline: as §1

[12] = target: Gal(b1-3)GlcNAc(a1-3)Gal(b1-4)GlcNAc
Outline: as §1

[13] = target: Gal(b1-3)GlcNAc(b1-2)Man(a1-3)[Gal(b1-3)GlcNAc(b1-2)Man(a1-6)]Man(b1-4)GlcNAc(b1-4)GlcNAc
Outline: as §1

[14] = target: Gal(b1-3)GlcNAc(b1-3)Gal(b1-4)GlcNAc(b1-3)Gal(b1-4)GlcNAc(b1-2)[Gal(b1-3)GlcNAc(b1-3)Gal(b1-4)GlcNAc(b1-3)Gal(b1-4)GlcNAc(b1-6)]Man(a1-6)[Gal(b1-3)GlcNAc(b1-3)Gal(b1-4)GlcNAc(b1-3)Gal(b1-4)GlcNAc(b1-2)Man(a1-3)]Man(b1-4)GlcNAc(b1-4)[Fuc(a1-6)]GlcNAc
Outline: as §1

[15] = target: Gal(b1-4)GlcNAc(b1-2)Man(a1-3)Man(b1-4)GlcNAc(b1-4)GlcNAc
Outline: as §1

[16] = target: Gal(b1-4)GlcNAc(b1-2)Man(a1-6)[GlcNAc(b1-2)Man(a1-3)]Man(b1-4)GlcNAc(b1-4)GlcNAc
Outline: as §1

[17] = target: Gal(b1-4)GlcNAc(b1-3)Gal(b1-4)GlcNAc(b1-2)Man(a1-3)[Gal(b1-4)GlcNAc(b1-3)Gal(b1-4)GlcNAc(b1-2)Man(a1-6)]Man(b1-4)GlcNAc(b1-4)[Fuc(a1-6)]GlcNAc
Outline: as §1

[18] = target: Gal(b1-4)GlcNAc(b1-3)Gal(b1-4)GlcNAc(b1-3)Gal(b1-4)GlcNAc(b1-2)Man(a1-3)[Gal(b1-4)GlcNAc(b1-3)Gal(b1-4)GlcNAc(b1-3)Gal(b1-4)GlcNAc(b1-2)Man(a1-6)]Man(b1-4)GlcNAc(b1-4)GlcNAc
Outline: as §1

[19] = target: Gal(b1-4)GlcNAc(b1-3)Gal(b1-4)GlcNAc(b1-3)Gal(b1-4)GlcNAc(b1-3)Gal(b1-4)GlcNAc(b1-2)Man(a1-3)[Gal(b1-4)GlcNAc(b1-3)Gal(b1-4)GlcNAc(b1-3)Gal(b1-4)GlcNAc(b1-3)Gal(b1-4)GlcNAc(b1-2)Man(a1-6)]Man(b1-4)GlcNAc(b1-4)GlcNAc
Outline: as §1

[20] = target: Gal(b1-4)GlcNAc(b1-3)Gal(b1-4)GlcNAc(b1-3)Gal(b1-4)GlcNAc(b1-3)Gal(b1-4)GlcNAc(b1-2)[Gal(b1-4)GlcNAc(b1-3)Gal(b1-4)GlcNAc(b1-3)Gal(b1-4)GlcNAc(b1-3)Gal(b1-4)GlcNAc(b1-6)]Man(a1-6)[Gal(b1-4)GlcNAc(b1-3)Gal(b1-4)GlcNAc(b1-3)Gal(b1-4)GlcNAc(b1-3)Gal(b1-4)GlcNAc(b1-2)Man(a1-3)]Man(b1-4)GlcNAc(b1-4)[Fuc(a1-6)]GlcNAc
Outline: as §1

[21] = target: Gal(b1-4)GlcNAc(b1-3)Gal(b1-4)GlcNAc(b1-3)Gal(b1-4)GlcNAc(b1-3)Gal(b1-4)GlcNAc(b1-3)Gal(b1-4)GlcNAc(b1-2)Man(a1-3)[Gal(b1-4)GlcNAc(b1-3)Gal(b1-4)GlcNAc(b1-3)Gal(b1-4)GlcNAc(b1-3)Gal(b1-4)GlcNAc(b1-3)Gal(b1-4)GlcNAc(b1-2)Man(a1-6)]Man(b1-4)GlcNAc(b1-4)GlcNAc
Outline: as §1

[22] = target: Gal(b1-4)GlcNAc(b1-3)Gal(b1-4)GlcNAc(b1-3)Gal(b1-4)GlcNAc(b1-3)Gal(b1-4)GlcNAc(b1-3)Gal(b1-4)GlcNAc(b1-2)[Gal(b1-4)GlcNAc(b1-3)Gal(b1-4)GlcNAc(b1-3)Gal(b1-4)GlcNAc(b1-3)Gal(b1-4)GlcNAc(b1-3)Gal(b1-4)GlcNAc(b1-6)]Man(a1-6)[Gal(b1-4)GlcNAc(b1-3)Gal(b1-4)GlcNAc(b1-3)Gal(b1-4)GlcNAc(b1-3)Gal(b1-4)GlcNAc(b1-3)Gal(b1-4)GlcNAc(b1-2)Man(a1-3)]Man(b1-4)GlcNAc(b1-4)[Fuc(a1-6)]GlcNAc
Outline: as §1

[23] = target: Gal(b1-4)GlcNAc(b1-6)GalNAc
Outline: as §1

Gal3S(b1-3)GlcNAc = target: Gal3S(b1-3)GlcNAc
Outline: as §1

[24] = target: Gal3S(b1-4)[Fuc(a1-3)]GlcNAc
Outline: as §1

[25] = target: GalNAc3S(b1-4)[Fuc(a1-3)]GlcNAc
Outline: as §1

[26] = target: GlcNAc(b1-3)Gal(b1-4)GlcNAc(b1-3)Gal(b1-4)GlcNAc(b1-3)Gal(b1-4)GlcNAc(b1-3)Gal(b1-4)GlcNAc(b1-2)Man(a1-3)[GlcNAc(b1-3)Gal(b1-4)GlcNAc(b1-3)Gal(b1-4)GlcNAc(b1-3)Gal(b1-4)GlcNAc(b1-3)Gal(b1-4)GlcNAc(b1-2)Man(a1-6)]Man(b1-4)GlcNAc(b1-4)[Fuc(a1-6)]GlcNAc
Outline: as §1

[27] = target: GlcNAc(b1-3)[GlcNAc(b1-6)]Gal(b1-4)GlcNAc
Outline: as §1

[28] = target: Man(a1-3)[Man(a1-6)]Man(b1-4)GlcNAc(b1-4)GlcNAc
Outline: as §1

[29] = target: Man(a1-3)[Man(a1-6)]Man(b1-4)GlcNAc(b1-4)[Fuc(a1-6)]GlcNAc
Outline: as §1

Man(a1-6)Man = target: Man(a1-6)Man
Outline: as §1

[30] = target: Neu5Ac(a2-3)Gal(b1-3)[Neu5Ac(a2-6)]GalNAc
Outline: as §1

[31] = target: Neu5Ac(a2-3)Gal(b1-4)GlcNAc
Outline: as §1

[32] = target: Neu5Ac(a2-3)Gal(b1-4)GlcNAc(b1-3)Gal(b1-4)GlcNAc(b1-3)Gal(b1-4)GlcNAc(b1-2)Man(a1-3)[Neu5Ac(a2-3)Gal(b1-4)GlcNAc(b1-3)Gal(b1-4)GlcNAc(b1-3)Gal(b1-4)GlcNAc(b1-2)Man(a1-6)]GalNAc
Outline: as §1

[33] = target: Neu5Ac(a2-3)Gal(b1-4)GlcNAc(b1-3)Gal(b1-4)GlcNAc(b1-6)[Gal(b1-3)]GalNAc
Outline: as §1

[34] = target: Neu5Ac(a2-3)Gal(b1-4)GlcNAc(b1-6)GalNAc
Outline: as §1

[35] = target: Neu5Ac(a2-3)GalNAc(b1-4)GlcNAc
Outline: as §1

[36] = target: Neu5Ac(a2-8)Neu5Ac(a2-3)Gal(b1-3)GalNAc(b1-4)[Neu5Ac(a2-3)]Gal(b1-4)Glc
Outline: as §1

[37] = target: Neu5Ac(a2-8)Neu5Gc(a2-3)Gal(b1-4)GlcNAc
Outline: as §1

[38] = target: Neu5Gc(a2-3)Gal(b1-4)GlcNAc
Outline: as §1

[39] = target: Neu5Gc(a2-3)Gal(b1-4)[Fuc(a1-3)]GlcNAc
Outline: as §1

B1: PX14343A-bvu-539-29-539 (Bacteroides vulgatus) (protein)
chain: DSLTESSSNTFWQTPDDALMALASCYDALQSNQLYNSDQYSLGPLYMDCISDNGGHFNWSGWMEGYDMAMGIHTPSSSIIGSYWKDCYEVISRCNVLIANIDRVDMDASQKAIYQAEAKTIRALMYINLTMTYQDVPFLTAPLTIDEAECEKTDRAAIVAHVMTDLQDAAEVLPQNASSRGHITKGAALSLLGRVALYNEKWDDAIAAYKQVQGLGYSLDPSYAKLFTQSGETSPEIIFAVRYEGPGMSEGAAFNAHWNTPLEAMNGTIDLADAYYCKDGKPTTDTKIAELNGGGGLDVSKPNPAHFENRDPRLYSTLFVPGMLWNGKGGIDTSASNPYANVYGGAAASLSTVYVYKYFDPTDTSNSWDNGQDFYVVRYAEVLLSLAEAMVQKGGYVYSDVTALVNEVRQRADVNMPTVEEVEGTSLSKDELLEVIKHERRVELAFEGLRLFDLYRWKELDKAVANIENERTMYGLAYEARKFNGERDYVWPLPTAELDTNKKLVQHDLWK
glycan array binding signal (z-score) [1]: -0.271
glycan array binding signal (z-score) [2]: -0.213
glycan array binding signal (z-score) [3]: 8.08
glycan array binding signal (z-score) [4]: -0.083
glycan array binding signal (z-score) [5]: -0.406
glycan array binding signal (z-score) [6]: 7.49
glycan array binding signal (z-score) [7]: 0.132
glycan array binding signal (z-score) [8]: -0.292
glycan array binding signal (z-score) [9]: -0.298
glycan array binding signal (z-score) [10]: -0.338
glycan array binding signal (z-score) (Fuc(a1-4)GlcNAc): -0.448
glycan array binding signal (z-score) [11]: 6.76
glycan array binding signal (z-score) (Gal(a1-4)Gal(b1-4)GlcNAc): -0.281
glycan array binding signal (z-score) (Gal(b1-3)GlcNAc): -0.258
glycan array binding signal (z-score) [12]: -0.396
glycan array binding signal (z-score) [13]: 0.765
glycan array binding signal (z-score) [14]: 4.27
glycan array binding signal (z-score) [15]: 8.02
glycan array binding signal (z-score) [16]: -0.116
glycan array binding signal (z-score) [17]: 0.489
glycan array binding signal (z-score) [18]: 1.35
glycan array binding signal (z-score) [19]: 6.18
glycan array binding signal (z-score) [20]: 3.38
glycan array binding signal (z-score) [21]: 2.78
glycan array binding signal (z-score) [22]: 9.28
glycan array binding signal (z-score) [23]: -0.291
glycan array binding signal (z-score) (Gal3S(b1-3)GlcNAc): -0.038
glycan array binding signal (z-score) [24]: -0.121
glycan array binding signal (z-score) [25]: -0.399
glycan array binding signal (z-score) [26]: 0.355
glycan array binding signal (z-score) [27]: -0.27
glycan array binding signal (z-score) [28]: -0.432
glycan array binding signal (z-score) [29]: -0.297
glycan array binding signal (z-score) (Man(a1-6)Man): -0.184
glycan array binding signal (z-score) [30]: 0.662
glycan array binding signal (z-score) [31]: -0.373
glycan array binding signal (z-score) [32]: 8.35
glycan array binding signal (z-score) [33]: -0.244
glycan array binding signal (z-score) [34]: 0.089
glycan array binding signal (z-score) [35]: -0.142
glycan array binding signal (z-score) [36]: -0.102
glycan array binding signal (z-score) [37]: 4.74
glycan array binding signal (z-score) [38]: -0.254
glycan array binding signal (z-score) [39]: -0.404
